Most compounds without a hit are left out; they make up all but 2.4% or so of the library.
D2 antagonist: HTS Assay for Allosteric Antagonists of the Human D2 Dopamine Receptor: Primary Screen for Antagonists; 2% of 340,000 active; AID 485344, 2010; HEK293 TREx D2 cells, calcium flux, dopamine EC80; inhibition, % at 10 µM; D(2) dopamine receptor (Homo sapiens), P14416; in the data active means inhibition above about 30%; inactive means below that, where a call was filed; further: 0% is about no effect
Target sequence (P14416 whole entry, looked up): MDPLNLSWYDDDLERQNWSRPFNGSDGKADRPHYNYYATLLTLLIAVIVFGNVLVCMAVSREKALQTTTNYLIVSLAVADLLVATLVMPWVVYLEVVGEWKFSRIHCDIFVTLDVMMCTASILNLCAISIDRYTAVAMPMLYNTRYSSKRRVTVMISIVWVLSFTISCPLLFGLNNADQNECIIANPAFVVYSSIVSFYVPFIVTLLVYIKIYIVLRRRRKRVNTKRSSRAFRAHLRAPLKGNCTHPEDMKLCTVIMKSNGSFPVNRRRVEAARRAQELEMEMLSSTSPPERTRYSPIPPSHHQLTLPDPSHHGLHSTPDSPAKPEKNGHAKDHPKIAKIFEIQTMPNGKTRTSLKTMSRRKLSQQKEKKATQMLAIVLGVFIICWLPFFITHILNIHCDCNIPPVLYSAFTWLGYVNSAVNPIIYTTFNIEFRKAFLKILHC
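Inhibition of EC80 dopamine-driven calcium flux, recorded kinetically, defines activity here; cells are a tetracycline-induced HEK293 T-REx line expressing force-coupled D2.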
D2 PAM-1: Beta-Arrestin HTS for Positive Allosteric Modulators of the Human D2 Dopamine Receptor: Potentiators; D(2) dopamine receptor (Homo sapiens), P14416; DiscoveRx D2 beta-arrestin cells, luminescence, 90 min; 100% = 57 uM dopamine signal; potentiation, % (no concentration beside the values); 0.23% of 360,000 active; in the data active means potentiation above about 50%; inconclusive means mostly about 30% to 49%
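PathHunter D2 cells, attached overnight at 37 deg C, received compound in DMSO plus dopamine at EC20 (50 nM final) for 90 min at 37 deg C. Beta-arrestin recruitment was read as luminescence after 1 h with detection reagent at ambient temperature.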
D2 ag-1: HTS Assay for Allosteric Agonists of the Human D2 Dopamine Receptor: Primary Screen for Agonists; D(2) dopamine receptor (Homo sapiens), P14416; HEK293 T-REx D2 cells, calcium flux agonist mode; activation, % at 2 µM; 0.53% of 340,000 active;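 active means activation over 3 SD above normal in the single-dose calcium agonist read, cut at about 30% in these data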; further: 0% is about no effect
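Tetracycline-induced HEK293 Trex cells with D2 receptor force-coupled to calcium signaling, plated overnight at 30 C and loaded with no-wash calcium dye. Calcium flux read kinetically for 180 s after compound addition; responses flag agonists.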
D2 ag-2: Beta-Arrestin HTS for Positive Allosteric Modulators of the Human D2 Dopamine Receptor: Agonists | D(2) dopamine receptor (Homo sapiens), P14416 | DiscoveRx PathHunter D2 beta-arrestin, luminescence, 90 min; 100% = 57 uM dopamine signal | activation, % (no concentration beside the values) | 0.084% of 360,000 active | AID 624465, 2012; in the data active means activation above about 40%; inconclusive means between about 15% and that limit
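DiscoveRx PathHunter D2 beta-arrestin cells (2,100/well) attached overnight, then compound-stimulated 90 min at 37 C in HBSS/10 mM HEPES/0.1% Tween-20 buffer; beta-galactosidase complementation read by luminescence after 1 h at ambient temperature. Dopamine 57 uM final (EC100) as control.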
D2 PAM-2: HTS Assay for Positive Allosteric Modulators of the Human D2 Dopamine Receptor: Primary Screen for Potentiators; potentiation, % at 10 µM; HEK293 T-REx D2, calcium flux, EC20 dopamine potentiation; 0.34% of 340,000 active;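 active means potentiation over 3 SD above the plate norm, cut at about 30% in these data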; further: 0% is about no effect
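Using a no-wash calcium dye in inducible, force-coupled HEK293 Trex cells expressing D2, we tracked fluorescence each second for 180 s after compound, then for 180 s after EC20 dopamine to detect augmented signalling.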
Numbers without * were called inactive; ? = inconclusive; . = no result shown; ! = not active in a repeat.

SMILES	D2 antagonist	D2 PAM-1	D2 ag-1	D2 ag-2	D2 PAM-2
O=C(CBr)c1ccc([N+](=O)[O-])c(CS(=O)(=O)c2ccc(Cl)cc2)c1	6.4	-36.9	5.2	53.9*	-1.6
CCc1cccc(CC)c1NC(=O)/C(C#N)=C/c1ccccc1C(F)(F)F	-1.9	96.1*	-0.6	10.3	-20.1
CCN(CC)CCCNC(=O)c1cc2c(=O)n(C)c3ccccc3c2n1C	-25.3	-7.2	0.4	-2.3	-15.2
CCOc1ncccc1C(=O)OCC(=O)NCc1cccs1	.	-1.8	.	-1.3	.
Cc1ccc(/C=N/NC(=O)c2cccs2)cc1[N+](=O)[O-]	35.3*	-14.1	-1.4	-0.6	-1.5
COc1ccc(Cl)cc1NC(=O)c1noc2c1CCCC2	31.3*	-3.6	1.1	-5.6	18.4
CCn1nc(NC(=O)c2ccncc2)c2cc3ccc(C)cc3nc21	-6.6	12.8	0.0	5.3	5.0
COc1ccc(-n2ncc3c(NCc4ccco4)ncnc32)cc1	-4.0	-0.6	-0.8	1.5	17.6
Cc1cccc(NC(=S)NCCc2ccccc2)c1C	-5.3	-5.0	-3.0	-3.1	14.1
CC(C)(C)NC(=O)NC(=O)COC(=O)CCCc1c[nH]c2ccccc12	70.0*	-0.3	-0.3	-1.1	16.8
COCCCN1C(=O)C(O)=C(C(C)=O)C1c1cccc(F)c1 (configuration not stated)	36.8*	-13.3	0.7	-4.2	-4.0
Cc1ccc[n+](CC(=O)N2CCCc3ccccc32)c1	31.2*	-11.8	0.6	3.0	-15.6
CCOc1ccc(N2CC(C(=O)NCCc3c[nH]c4ccc(C)cc34)CC2=O)cc1 (configuration not stated)	-3.1	4.1	0.9	0.7	8.7
O=S(=O)(Cc1ccccc1)Oc1ccccc1	-3.6	0.4	-1.5	-2.6	6.7
CCc1ccc(NC(=O)CSC2=Nc3ccccc3C3=NC(CC(=O)NCc4ccc5c(c4)OCO5)C(=O)N23)cc1 (configuration not stated)	.	.	-0.1	.	-12.1
O=C1CCSc2ccc(Cl)cc2N1Cc1cccc(Cl)c1	33.3*	-14.1	-0.2	-4.0	12.2
Cc1cc(C)cc(NC(=O)C2CCN(S(=O)(=O)c3ccc4[nH]c(=O)ccc4c3)CC2)c1	31.2*	-9.2	-0.3	2.5	-16.3
COCCSc1ccccc1C(=O)NCCCn1ccnc1	38.8*	-8.4	-0.1	-0.6	3.5
Cc1cccc(C)c1OCC(=O)OCC(=O)c1ccc2c(c1)NC(=O)CO2	30.2*	6.1	0.7	-1.4	-5.4
Cn1c(=O)n(C)c2cc(N3CCOCC3)c(NC(=O)c3c(F)cccc3F)cc21	.	.	-1.4	.	22.2
CN(CCc1ccccc1)C(C(=O)Nc1ccc2c(c1)OCCO2)C1CC1 (configuration not stated)	.	-9.0	.	-5.2	.
CN(C)/C=N/c1ncc(C(=O)c2ccc(Cl)cc2)s1	56.6*	-16.3	0.9	-0.4	-10.9
CC(=O)Nc1ccc(C2=NNC(=Nc3cccc(S(=O)(=O)N(C)C)c3)SC2)cc1	5.5	-0.2	-1.0	6.9	5.8
Cc1ccc(/C(N)=N/OC(=O)c2cccs2)cc1	-31.9	76.6*	-0.5	?	0.4
Cc1ccc(OCC(O)CN2CCN(CCO)CC2)c(C)c1 (configuration not stated)	-7.9	-2.9	2.0	-0.9	-0.9
SMILES	D2 antagonist	D2 PAM-1	D2 ag-1	D2 ag-2	D2 PAM-2
COc1cc(C2=NOC(C(=O)Nc3ccc(C)cc3)C2)cc(OC)c1OC (configuration not stated)	57.1*	9.3	-0.7	-3.0	10.9
COc1ccc(F)cc1S(=O)(=O)NC1CC(C)(C)NC(C)(C)C1	-13.6	-0.3	-0.3	-1.7	34.6*
Cc1ccc(-n2c(CNc3ccc(F)cc3)nnc2SCC(=O)NCc2ccco2)cc1	33.9*	-10.1	0.4	-3.7	17.5
O=C(CSc1n[nH]c(-c2ccco2)n1)Nc1ccccc1Cl	30.3*	-2.1	0.2	-4.0	8.4
COC(=O)c1ccc(C)c(NC(=O)c2ccc(CN3CCc4ccccc4C3)cc2)c1	77.9*	-26.2	22.0	-8.0	-28.7
Cn1c(=O)cc(SCC(=O)NCCc2ccc(Cl)cc2)c2cc(Cl)ccc21	.	.	0.6	.	-1.4
C/C(Cn1nnc([N+](=O)[O-])n1)=N\NC(=O)c1ccc(O)cc1O	13.0	58.5*	5.6	?	3.4
CCc1cccc(NC(=O)C2CCN(S(=O)(=O)c3ccc4c(c3)CC(C)N4C(C)=O)CC2)c1 (configuration not stated)	70.1*	-1.5	0.1	-4.9	8.8
c1ccc(-c2ccccc2OCCN2CCCC2)cc1	81.9*	-25.3	0.3	4.9	-21.8
CCCn1cnc2c(N)c(C)c(C)cc21	32.4*	-4.5	0.6	-0.6	8.4
O=C(Nc1cc(Cl)ccc1Cl)C1(c2cccs2)CCOCC1	.	.	-1.1	.	-6.6
CC(C)(C)C(=O)Nc1ccc2nc(SCC(=O)N3CCc4ccccc43)sc2c1	.	.	-2.0	.	11.5
CCCCN(C)C(=O)c1ccc(Nc2nc(C(N)COCc3ccccc3)cs2)nc1 (configuration not stated)	.	-4.7	.	-2.0	.
OC(COc1cccc2ccccc12)CN1CCN(c2ccccc2Cl)CC1 (configuration not stated)	39.1*	-43.5	7.9	-12.6	-17.9
O=C(/C=C\c1ccc(-c2ccccc2)o1)c1ccccc1	.	-14.2	.	-3.8	.
O=C(c1ccccc1Cl)N1CCCCC1CCN1CCOCC1 (configuration not stated)	.	.	-0.1	.	-1.0
CNC(=S)N1N=C(c2ccc(OC)cc2)CC1c1ccc(Cl)cc1Cl (configuration not stated)	15.2	0.4	0.2	0.6	-3.5
COc1ccc(NCc2nnc(SCC(=O)NCc3ccco3)n2-c2ccccc2OC)cc1	10.6	-18.2	-0.7	-4.9	6.0

Compound activity deposited in PubChem by National Center for Advancing Translational Sciences (NCATS).
